Experiment [1] can be described thus: NCI Yeast Anticancer Drug Screen. Data for the rad50 strain (AID 155).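 Note: 0% = growth of vehicle-only cultures of the same strain.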 The conditions noted are these: S. cerevisiae rad50 strain growth inhibition, active compounds read high. In short, it runs like this:
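Yeast carrying a defined DNA repair defect were exposed to test compounds, and growth was compared with vehicle-treated controls to give percent inhibition.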

Experiment [2] can be described thus: NCI Yeast Anticancer Drug Screen. Data for the mec2-1 strain (AID 157). The conditions noted are these: S. cerevisiae mec2-1 strain, active compounds read high. The procedure, abridged: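 Using mec2-1 yeast: add compound, measure growth, express inhibition versus vehicle-treated cultures.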
A short description of experiment [3]: NCI Yeast Anticancer Drug Screen. Data for the sgs1 mgt1 strain (AID 161).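 Note: 0% = growth of cultures given vehicle only.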 As to conditions: S. cerevisiae sgs1 mgt1 strain, active compounds read high. The procedure, abridged:
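Percent growth inhibition was derived by comparing compound-exposed mutant yeast with vehicle-exposed cultures. The strain carries alterations in DNA damage repair.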

Experiment [4] can be described thus: NCI Yeast Anticancer Drug Screen. Data for the cln2 rad14 strain (AID 165).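 Note: 0% = growth equal to vehicle treated cultures.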 The conditions noted are these: S. cerevisiae cln2 rad14 strain, active compounds read high. In short, it runs like this: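 Yeast strain cln2 rad14, bearing defects in cell cycle control and DNA repair, serves as the test system; values reflect growth inhibition compared with vehicle.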
A short description of experiment [5]: NCI Yeast Anticancer Drug Screen. Data for the bub3 strain (AID 167). The conditions noted are these: S. cerevisiae bub3 mutant strain, active compounds read high. The procedure, abridged: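 Compounds were applied to a genetically altered yeast strain carrying a cell-cycle control defect. Growth inhibition was scored against vehicle-treated controls.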
A short description of experiment [6]: NCI Yeast Anticancer Drug Screen. Data for the mlh1 rad18 strain (AID 175). The conditions noted are these: S. cerevisiae mlh1 rad18 strain growth inhibition, active compounds read high. The procedure, abridged: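 Steps: expose repair-defective yeast to compound; measure growth; express inhibition against vehicle-treated controls.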
[7] abbreviates: at 5.0 µM (retest, dose inferred, filed as 0.5).
[8] abbreviates: at 50.0 µM (retest, dose inferred, filed as 5.0).

This is part of a sample that, as a whole, favours compounds with a hit. Of some 79,000 tested, about 15% had one in any assay. Unmarked numbers belong to inactive results. Calls of active or inactive are those of the source. Cut-off read from the data, not from the text of the source: active = growth inhibition above about 70%; inactive = the rest.

In the case of `Nc1cc2[nH]c(=O)c3cc(Cl)ccc3c2cc1Cl`, the growth inhibition in experiment [1] (setting [7]) is 83% (active); in experiment [1] (setting [8]) it was 94% (active); in experiment [1] (at 50.0 µM) it was 89.8% (active); in experiment [2] (setting [7]), 7%; in experiment [2] (setting [8]), 79% (active); in experiment [2] (at 50.0 µM), -3.35%. In addition, the growth inhibition in experiment [3] (setting [7]) is 26%; in experiment [3] (setting [8]), 86% (active); in experiment [3] (at 50.0 µM), 47.6%; in experiment [4] (setting [7]), 8%; in experiment [4] (setting [8]) it was 58%; in experiment [4] (at 50.0 µM) it was -24.2%. For the same molecule, the growth inhibition in experiment [5] (setting [7]) was 8%; in experiment [5] (setting [8]) it was 59%; in experiment [5] (at 50.0 µM) it was -5.15%; in experiment [6] (setting [7]), 65%; in experiment [6] (setting [8]), 95% (active); in experiment [6] (at 50.0 µM), 61.2%.

For the molecule `BrC1(c2ccccc2)C[n+]2c(-c3ccccc3)cc(-c3ccccc3)cc2-c2ccccc21` (configuration not stated), the growth inhibition is 95% (active) in experiment [1] (setting [7]); 99% (active) in experiment [1] (setting [8]); 89.8% (active) in experiment [1] (at 50.0 µM); 96% (active) in experiment [2] (setting [7]); 99% (active) in experiment [2] (setting [8]); 91.5% (active) in experiment [2] (at 50.0 µM). Also, the growth inhibition in experiment [3] (setting [7]) is 97% (active); in experiment [3] (setting [8]), 98% (active); in experiment [3] (at 50.0 µM), 91.2% (active); in experiment [4] (setting [7]), 95% (active); in experiment [4] (setting [8]), 99% (active); in experiment [4] (at 50.0 µM) it was 91.2% (active). Moreover, the growth inhibition in experiment [5] (setting [7]) is 37%; in experiment [5] (setting [8]) it was 98% (active); in experiment [5] (at 50.0 µM), 89.4% (active); in experiment [6] (setting [7]), 97% (active); in experiment [6] (setting [8]), 99% (active); in experiment [6] (at 50.0 µM) it was 91% (active).

Turning to `Cc1ccc(S(=O)(=O)N/N=C(\C=C\c2ccccc2)c2ccccc2)cc1`, the growth inhibition in experiment [1] (setting [7]) is -1%; in experiment [1] (setting [8]) it was 32%; in experiment [1] (at 50.0 µM), 59.1%; in experiment [2] (setting [7]) it was 5%; in experiment [2] (setting [8]) it was 57%; in experiment [2] (at 50.0 µM), 63.9%. Further, the growth inhibition in experiment [3] (setting [7]) is 24%; in experiment [3] (setting [8]), 47%; in experiment [3] (at 50.0 µM), 59.5%; in experiment [4] (setting [7]), -19%; in experiment [4] (setting [8]), 16%; in experiment [4] (at 50.0 µM), 44.4%. The growth inhibition in experiment [5] (setting [7]) was 15%; in experiment [5] (setting [8]) it was 49%; in experiment [5] (at 50.0 µM) it was 41.1%; in experiment [6] (setting [7]) it was 20%; in experiment [6] (setting [8]), 70% (active); in experiment [6] (at 50.0 µM), 37.1%.

Take `Cc1ccc(S(=O)(=O)NCCSSCCNS(=O)(=O)c2ccc(C)cc2)cc1`: the growth inhibition in experiment [1] (setting [7]) was -4%; in experiment [1] (setting [8]), 95% (active); in experiment [1] (at 50.0 µM), 93.5% (active); in experiment [2] (setting [7]) it was -3%; in experiment [2] (setting [8]), 97% (active); in experiment [2] (at 50.0 µM) it was 96% (active). Further, the growth inhibition in experiment [3] (setting [7]) was -2%; in experiment [3] (setting [8]), 98% (active); in experiment [3] (at 50.0 µM), 96.6% (active); in experiment [4] (setting [7]), -6%; in experiment [4] (setting [8]), 96% (active); in experiment [4] (at 50.0 µM), 94% (active). Besides, the growth inhibition in experiment [5] (setting [7]) is 1%; in experiment [5] (setting [8]), 95% (active); in experiment [5] (at 50.0 µM), 94.3% (active); in experiment [6] (setting [7]), 1%; in experiment [6] (setting [8]) it was 96% (active); in experiment [6] (at 50.0 µM), 95.4% (active).

As to `CCCCCCCCCC1OCC(O)CO1` (configuration not stated) (tested in a mixture with another compound), the growth inhibition was 7% in experiment [1] (setting [7]); 66% in experiment [1] (setting [8]); 99% (active) in experiment [1] (at 50.0 µM); 9% in experiment [2] (setting [7]); 79% (active) in experiment [2] (setting [8]); 96.1% (active) in experiment [2] (at 50.0 µM). Also, the growth inhibition in experiment [3] (setting [7]) is 10%; in experiment [3] (setting [8]), 96% (active); in experiment [3] (at 50.0 µM), 98.7% (active); in experiment [4] (setting [7]), 3%; in experiment [4] (setting [8]), 90% (active); in experiment [4] (at 50.0 µM), 86.4% (active). The growth inhibition in experiment [5] (setting [7]) was 8%; in experiment [5] (setting [8]), 87% (active); in experiment [5] (at 50.0 µM), 89.3% (active); in experiment [6] (setting [7]), 12%; in experiment [6] (setting [8]), 98% (active); in experiment [6] (at 50.0 µM), 99.5% (active).

Take `Cc1ccc(Cc2n[nH]c(=O)n2N2C(=O)c3ccccc3C2=O)cc1`: the growth inhibition in experiment [1] (setting [7]) is 18%; in experiment [1] (setting [8]), 16%; in experiment [1] (at 50.0 µM), -24.8%; in experiment [2] (setting [7]), 9%; in experiment [2] (setting [8]), 14%; in experiment [2] (at 50.0 µM) it was -37.2%. Moreover, the growth inhibition in experiment [3] (setting [7]) was 9%; in experiment [3] (setting [8]), 9%; in experiment [3] (at 50.0 µM), -33.4%; in experiment [4] (setting [7]) it was 9%; in experiment [4] (setting [8]), 17%; in experiment [4] (at 50.0 µM) it was -5.1%. Moreover, the growth inhibition in experiment [5] (setting [7]) is 18%; in experiment [5] (setting [8]), 13%; in experiment [5] (at 50.0 µM), -25.1%; in experiment [6] (setting [7]) it was 13%; in experiment [6] (setting [8]), 12%; in experiment [6] (at 50.0 µM), -38.2%.

In the case of `CC(C)(C)OC(=O)N[C@H]1CC2(C=C(Cl)C(=O)C(Cl)=C2)OC1=O`, the growth inhibition in experiment [1] (setting [7]) is 32%; in experiment [1] (setting [8]), 70% (active); in experiment [1] (at 50.0 µM), 86.5% (active); in experiment [2] (setting [7]), 16%; in experiment [2] (setting [8]) it was 72% (active); in experiment [2] (at 50.0 µM), 80.8% (active). In addition, the growth inhibition was 23% in experiment [3] (setting [7]); 90% (active) in experiment [3] (setting [8]); 90.8% (active) in experiment [3] (at 50.0 µM); 13% in experiment [4] (setting [7]); 31% in experiment [4] (setting [8]); 69.2% in experiment [4] (at 50.0 µM). The growth inhibition in experiment [5] (setting [7]) was 14%; in experiment [5] (setting [8]), 83% (active); in experiment [5] (at 50.0 µM) it was 70.4% (active); in experiment [6] (setting [7]) it was 43%; in experiment [6] (setting [8]), 92% (active); in experiment [6] (at 50.0 µM) it was 81% (active).

On to `Clc1ccc(-c2nnn3ccccc23)cc1`, for which the growth inhibition in experiment [1] (setting [7]) is 4%; in experiment [1] (setting [8]) it was 8%; in experiment [1] (at 50.0 µM) it was 95.3% (active); in experiment [2] (setting [7]), 12%; in experiment [2] (setting [8]), 9%; in experiment [2] (at 50.0 µM) it was 93.5% (active). Further, the growth inhibition in experiment [3] (setting [7]) is -3%; in experiment [3] (setting [8]), 12%; in experiment [3] (at 50.0 µM), 95.8% (active); in experiment [4] (setting [7]), 4%; in experiment [4] (setting [8]), 10%; in experiment [4] (at 50.0 µM), 28.6%. Further, the growth inhibition in experiment [5] (setting [7]) is 2%; in experiment [5] (setting [8]) it was 5%; in experiment [5] (at 50.0 µM) it was 91.7% (active); in experiment [6] (setting [7]) it was 13%; in experiment [6] (setting [8]) it was 51%; in experiment [6] (at 50.0 µM) it was 94.1% (active).

In the case of `Cc1ccc(N=C(N)Nc2ccc(C)cn2)nc1`, the growth inhibition in experiment [1] (setting [7]) was 6%; in experiment [1] (setting [8]), 78% (active); in experiment [1] (at 50.0 µM), 84.5% (active); in experiment [2] (setting [7]), 2%; in experiment [2] (setting [8]), 68%; in experiment [2] (at 50.0 µM), 77.9% (active). The growth inhibition is 4% in experiment [3] (setting [7]); 69% in experiment [3] (setting [8]); 44.6% in experiment [3] (at 50.0 µM); 19% in experiment [4] (setting [7]); 74% (active) in experiment [4] (setting [8]); 40% in experiment [4] (at 50.0 µM). Further, the growth inhibition in experiment [5] (setting [7]) was -5%; in experiment [5] (setting [8]) it was 70% (active); in experiment [5] (at 50.0 µM), 79.3% (active); in experiment [6] (setting [7]), 5%; in experiment [6] (setting [8]) it was 72% (active); in experiment [6] (at 50.0 µM), 41.5%.

The values above are taken from PubChem BioAssay (NCI).
